From PubChem BioAssay come the findings set out here.

Structures are written as SMILES. Values joined by “and” are separate entries in the source; they are usually repeats but may differ in a detail not shown here. Equal entries are not always repeated. Where a structure was tested more than once in an assay, its records may differ in their call. Active and inactive are the calls of the source.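 How the source made its calls, unless noted: active means inhibition at or above 50% relative to wild type and mutant plate controls; inactive means inhibition below 50%.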

A short description of assay [1]: inhibitors of TNFa-induced NFkB p65 translocation, primary screen, imaging, HUVEC, MLSMR starter and 10KST1 sets (AID 438;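 active means inhibition above 20% together with a positive visual image hit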;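 further: compound added about 3h40 before a 20 min TNFalpha stimulation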;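 on inhibition: signal is the nuclear over cytoplasmic p65 intensity ratio per well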). As to conditions: HUVEC TNFa-induced p65 nuclear translocation; cell count: measured here: nuclei count (cytotoxicity indicator), at 2.08 µM; inhibition: at 2 µM, stronger effect = higher value, 0% TNFa-plus-vehicle, 100% no-TNFa wells.
Assay [2] is described as follows: inhibitors of mutant huntingtin aggregation, primary screen, imaging, exon1htt(103Q)mCFP cells, high-content imaging (AID 483;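 active means visual image review flags a hit and inhibition of aggregation exceeds 20%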;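 further: compound exposure lasted 3 days before fixation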;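 on nuclei count: percent of the per-plate median nuclei count of sample wells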). Conditions: exon1htt(103Q)mCFP cell line, aggregate imaging, at 2 µM; inhibition of aggregation: stronger effect = higher value; nuclei count: measured here: cell count, toxicity.
Assay [3] in a line: inhibitors of E-selectin induction by TNFa, primary screen, imaging, HUVEC, immunofluorescence, MLSMR starter and 10KST1 sets (AID 487;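 active means visually confirmed hit in the image check and inhibition above 20%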;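 on inhibition: signal is fraction of cell area covered by stained E-selectin grains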;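 on nuclei count: 100% = median nuclei count of all wells on the same plate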). Conditions: HUVEC TNFalpha-induced E-selectin immunofluorescence imaging, at 2 µM; inhibition: stronger effect = higher value; nuclei count: measured here: cell number, toxicity.
A short description of assay [4]: DUSP6 inhibitors restoring Erk phosphorylation by chemical complementation, primary imaging in DUSP6-transfected HeLa (AID 609;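 active means compounds giving at least 50% inhibition in the cell-based MKP-3 phosphatase rescue imaging test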;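 on inhibition: phospho-Erk level distribution per well compared with pooled transfected vehicle control wells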). Conditions: HeLa MKP-3 transfected, phospho-Erk imaging KS statistic, at 10 µM, cells stimulated with TPA for 15 min.
The target of assay [5] is Dual specificity protein phosphatase 6 (Homo sapiens) (UniProt Q16828). The assay is described as above. Conditions: HeLa MKP-3 transfected, phospho-Erk imaging KS statistic; at 10 µM; stronger effect = higher value; cells stimulated with TPA for 15 min.
Dual specificity protein phosphatase 6 (Homo sapiens), sequence (Q16828 whole entry, looked up): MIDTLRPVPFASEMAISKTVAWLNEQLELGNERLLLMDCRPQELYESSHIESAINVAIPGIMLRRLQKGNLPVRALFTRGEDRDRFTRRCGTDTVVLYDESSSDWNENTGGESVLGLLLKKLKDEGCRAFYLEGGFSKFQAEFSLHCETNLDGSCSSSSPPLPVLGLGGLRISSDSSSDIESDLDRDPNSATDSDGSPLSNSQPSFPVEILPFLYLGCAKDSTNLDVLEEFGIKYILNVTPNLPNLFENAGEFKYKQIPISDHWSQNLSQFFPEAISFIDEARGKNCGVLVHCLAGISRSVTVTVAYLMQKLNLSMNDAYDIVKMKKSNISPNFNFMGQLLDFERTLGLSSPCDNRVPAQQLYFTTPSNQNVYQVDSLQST
Assay [6] addresses Voltage-gated potassium channel subunit beta-2 (Rattus norvegicus) (UniProt P62483). The assay can be described thus: KvBeta enzyme negative modulators, primary screen, biochemical, NADPH fluorescence (AID 622;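 active means fluorescence slope higher than the sample average by over 3 SD, cut at about -0.22 in these data, passing the limit was not always enough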;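 further: slope of raw intensity against log time taken from 70 to 1610 s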). As to conditions: recombinant KvBeta, 4-cyanobenzaldehyde reduction, at 10 µM, stronger effect = higher value.
Assay [7] has the same target. Briefly: KvBeta positive modulators, primary screen, biochemical, NADPH fluorescence (AID 623;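 active means NADPH fluorescence slope more negative than the mean of all samples by about 3 SD, 99.7% confidence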;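 further: fluorescence intensity change per second fitted from 20 to 320 s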). As to conditions: Recombinant KvBeta, NADPH fluorescence decrease slope, 10 min; at 10 µM; stronger effect = lower value.
Assay [8] concerns the target Alpha-2C adrenergic receptor (Homo sapiens) (UniProt P18825). The assay can be described thus: modulators of alpha2C/GIRK thallium flux, primary screen, cell-based, HEK293 alpha2C/GIRK1/2 (AID 624;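 active means fluorescence slope after compound addition differing from the mean of all screened samples at 99.7% confidence, in either direction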;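 further: slope of fluorescence ratio to pre-addition baseline per second over 15 to 24 s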). Conditions: thallium flux BTC fluorescence, at 10 µM, actives lie on both sides.
A short description of assay [9]: inhibitors of larval lipid processing in zebrafish, primary screen, whole organism, PED6 fluorescence, gall bladder and intestine (AID 686;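 active means a full or partial loss of lipid-probe fluorescence in the fish gall bladder, intestine or both, judged by eye; inactive means no fluorescence loss, or compound toxic to the fish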;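 further: larvae 5 to 7 days old with five fish per well; signal comes from phospholipase A2 cleavage of quenched PED6 carried via bile; overnight exposure to compound and PED6 before scoring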). As to conditions: Zebrafish larvae PED6 lipid processing, fluorescence scoring; screened at 20 µM (by protocol).
Assay [10] can be described thus: inhibitors of Chlamydomonas gravitaxis, primary screen, whole organism, Chlamydomonas reinhardtii, WT vs cilia-less mutant, absorbance, 96-well (AID 463189).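 Further: 0% = wild type cc124 cells in DMSO and 100% = ciliumless bld1 mutant cells.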 As to conditions: OD600 absorbance, 2 days, at 10 µM, stronger effect = higher value.
Assay [11] is described as follows: inhibitors of Sendai virus-induced IRF3 signaling, primary screen, TLR/RLR signaling modifier project, cell-based, Sendai virus stimulus, luciferase, 10K MLSCN set (AID 602276;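 active means inhibition at or above 50% at 10 µM; inactive means inhibition below 50%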;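 further: firefly luciferase from ISG56 promoter only with Renilla not read in this screen; 0% = Sendai virus plus DMSO and 100% = medium plus DMSO without virus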). As to conditions: HEK293 RL24 IRF3 luciferase reporter, at 10 µM, stronger effect = higher value. A general note: In a reporter assay the amount or activity of a reporter protein is the signal.
A short description of assay [12]: inhibitors of poly I:C-induced TLR3 signaling, primary screen, cell-based, poly I:C stimulus, luciferase, 10K MLSCN set (AID 602277;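 active means inhibition of the reporter signal at or above 50%; inactive means inhibition below 50%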). As to conditions: HEK293-TLR3 RL24 IRF3 luciferase reporter, at 10 µM, stronger effect = higher value.
Where [13] appears, read: measured here: cell density z-score.
The mark [14] stands for this setting: measured here: nuclear c-Myc green intensity z-score.
Setting [15] is: measured here: nuclear pErk red intensity z-score, stronger effect = higher value.

Voltage-gated potassium channel subunit beta-2 (Rattus norvegicus), sequence (P62483 whole entry, looked up): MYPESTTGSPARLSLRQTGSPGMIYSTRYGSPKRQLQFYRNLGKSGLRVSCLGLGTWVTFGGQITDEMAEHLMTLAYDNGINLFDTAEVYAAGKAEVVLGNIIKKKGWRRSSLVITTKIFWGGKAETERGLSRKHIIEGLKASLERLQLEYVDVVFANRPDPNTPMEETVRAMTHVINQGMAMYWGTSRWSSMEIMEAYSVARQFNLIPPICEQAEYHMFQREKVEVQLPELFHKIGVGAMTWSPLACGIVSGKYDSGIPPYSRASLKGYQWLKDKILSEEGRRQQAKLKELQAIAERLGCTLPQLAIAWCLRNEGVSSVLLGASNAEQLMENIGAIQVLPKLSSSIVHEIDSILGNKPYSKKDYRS
Alpha-2C adrenergic receptor (Homo sapiens), sequence (P18825 whole entry, looked up): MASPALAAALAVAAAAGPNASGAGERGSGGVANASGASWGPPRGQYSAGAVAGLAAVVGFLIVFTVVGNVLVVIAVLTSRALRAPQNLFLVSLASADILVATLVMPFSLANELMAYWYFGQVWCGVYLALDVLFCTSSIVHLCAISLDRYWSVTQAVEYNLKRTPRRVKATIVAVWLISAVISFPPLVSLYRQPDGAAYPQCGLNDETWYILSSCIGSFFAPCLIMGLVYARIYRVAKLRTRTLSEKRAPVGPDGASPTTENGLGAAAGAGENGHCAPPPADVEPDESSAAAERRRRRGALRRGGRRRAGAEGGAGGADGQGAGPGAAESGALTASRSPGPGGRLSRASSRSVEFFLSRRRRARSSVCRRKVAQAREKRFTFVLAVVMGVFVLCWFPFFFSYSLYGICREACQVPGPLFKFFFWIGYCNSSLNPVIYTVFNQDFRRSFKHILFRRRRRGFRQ

The inhibition is the drop in the measured response relative to a control, in per cent. With `CN(C)CCC=C1c2ccccc2CCc2ccccc21`, in [1], the cell count came out at 541. Also, the inhibition was -3.1% (inactive) in assay [1]; -17.7% (inactive) in assay [3]; -0.493% (inactive) in assay [5]; 6.87% (inactive) and 12.5% (inactive) in assay [10]; -9.05% (inactive) in [11]; 51% (active) in assay [12]. The inhibition of aggregation in [2] is 2.1% (inactive). The figures for the nuclei count in assay [2] and in assay [3] were 107% and 126%, respectively. The z-score in assay [4] (setting [13]) is 0.892; in assay [4] (setting [14]), -0.494; in assay [4] (setting [15]), 0.732. Besides, the fluorescence slope in [6] was -0.449 (inactive). For the same compound, the NADPH fluorescence slope in assay [7] was -6.5e-05 (inactive). For the same compound, the slope in assay [8] was 0.00605 (inactive). Further, the result in assay [9] was inactive.

As to `Cn1c(=O)c2c(ncn2CCO)n(C)c1=O`, the cell count in [1] amounted to 575. Also, the inhibition in assay [1] was 3.2% (inactive); in assay [3], -46.8% (inactive); in assay [5] it was 1.38% (inactive); in assay [10], -9.91% (inactive); in assay [11], 14.7% (inactive); in [12], 34.5% (inactive). Besides, the inhibition of aggregation in [2] was -12.9% (inactive). The nuclei count amounted to 102% in [2] and 114% in assay [3]. The z-score in assay [4] (setting [13]) was -1.46; in assay [4] (setting [14]) it was -1.4; in assay [4] (setting [15]), -0.23. Moreover, the fluorescence slope in assay [6] was -0.45 (inactive). Further, the NADPH fluorescence slope in assay [7] is -4.4e-05 (inactive). Also, in [8], the slope was 0.00454 (inactive). The compound was called inactive in assay [9].

Take `CC(=O)Nc1ccc(S(=O)(=O)Nc2nc3n(n2)C(c2ccccc2)CC(=O)N3)cc1` (stereo not given): the cell count in assay [1] was found to be 456. Further, the inhibition in assay [1] is -7.4% (inactive); in assay [3] it was -106% (inactive); in assay [5] it was 21% (inactive); in [10], -0.258% (inactive); in assay [11] it was 16.4% (inactive); in assay [12], 16.2% (inactive). The inhibition of aggregation in assay [2] was -5.2% (inactive). The nuclei count in assay [2] was found to be 116%; in [3] it was 137%. Further, the z-score was -0.235 in assay [4] (setting [13]), -1.01 in assay [4] (setting [14]) and 1.56 in assay [4] (setting [15]). Also, the fluorescence slope in assay [6] is -0.507 (inactive). Besides, the NADPH fluorescence slope in assay [7] was -2e-05 (inactive). In addition, in assay [8], the slope is 0.00521 (inactive). Also, the call in assay [9] was inactive.

On to `OCC(O)CN1CCN(c2ccccc2)CC1` (stereo not given), for which the cell count in assay [1] was 605. In addition, the inhibition is -6.5% (inactive) in assay [1]; -69.1% (inactive) in assay [3]; 25.1% (inactive) in [5]; 19.7% (inactive) in assay [10]; 17.9% (inactive) in assay [11]; 40.8% (inactive) in assay [12]. Also, the inhibition of aggregation in [2] was -0.5% (inactive). For the same compound, the values for the nuclei count in [2] and in [3] were 108% and 122%, respectively. In addition, the z-score is 0.00928 in assay [4] (setting [13]), 0.0558 in assay [4] (setting [14]) and -0.225 in assay [4] (setting [15]). Moreover, the fluorescence slope in assay [6] was -0.455 (inactive). The NADPH fluorescence slope in [7] is -1.7e-06 (inactive). Besides, in [8], the slope is 0.00502 (inactive). Besides, the compound was called inactive in assay [9].

On to `OCCN1CCN(CCCN2c3ccccc3Sc3ccc(C(F)(F)F)cc32)CC1`, for which the cell count in [1] was found to be 606. For the same compound, the inhibition in assay [1] is 2% (inactive); in [3] it was -56.8% (inactive); in assay [5] it was -10.4% (inactive); in assay [10], -10.6% (inactive) and 145% (active); in [11], 12.2% (inactive); in [12], 58.3% (active). Further, the inhibition of aggregation in [2] was 4.9% (inactive). Further, the nuclei count in assay [2] was 91.7%; in assay [3], 127%. Further, the z-score in assay [4] (setting [13]) is 0.204; in assay [4] (setting [14]) it was 0.276; in assay [4] (setting [15]), 0.714. In addition, the fluorescence slope in assay [6] was -0.544 (inactive). In assay [7], the NADPH fluorescence slope is -5.6e-05 (inactive). Further, the slope in assay [8] was 0.00393 (inactive). Moreover, the outcome in [9] was “active; no signal in intestine only”.
